PLAP activator: activators of human placental alkaline phosphatase; P05187; purified PLAP enzyme, luminescent substrate read-out; hits give high values; activation fold at 20 µM; actives 1.2% (n = 96,000); in the data active = activation fold above about 2
CYP2C19 activ: activators of human cytochrome P450 2C19; P33261; recombinant CYP2C19, luciferin-H EGE luminescence; hits give high values; 0 = fully inhibited enzyme, 1 = untreated enzyme; activation factor at 5 µM; 96,000 tested, under 10 active;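 active = activation factor of at least 2 at 5 µM in the primary screen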
Target sequence (P33261 whole entry, looked up): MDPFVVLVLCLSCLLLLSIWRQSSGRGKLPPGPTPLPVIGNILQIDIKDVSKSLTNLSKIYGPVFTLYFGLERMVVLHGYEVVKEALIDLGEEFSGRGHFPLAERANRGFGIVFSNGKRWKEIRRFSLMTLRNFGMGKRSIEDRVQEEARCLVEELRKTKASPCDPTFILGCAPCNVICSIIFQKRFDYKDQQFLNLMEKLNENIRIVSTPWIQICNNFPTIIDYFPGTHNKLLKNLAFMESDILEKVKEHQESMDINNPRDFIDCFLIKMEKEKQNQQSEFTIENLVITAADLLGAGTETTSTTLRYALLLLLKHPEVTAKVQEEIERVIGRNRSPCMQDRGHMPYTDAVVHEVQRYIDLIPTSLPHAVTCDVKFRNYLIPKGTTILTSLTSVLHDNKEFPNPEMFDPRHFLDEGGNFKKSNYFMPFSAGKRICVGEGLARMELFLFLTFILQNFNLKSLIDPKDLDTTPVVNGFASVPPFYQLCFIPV
CYP2C19 inh: human CYP2C19 inhibition; actives 21% (n = 96,000); inhibition, % at 5 µM; CYP2C19 Supersomes, luciferin-H EGE luminescence, 30 min; P33261;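 active = CYP2C19 inhibition above a set limit at 5 µM in the primary screen, cut at about 50% in these data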
CYP2C9 act: increases human cytochrome P450 2C9 activity | P11712 | actives 1.4% (n = 96,000) | AID 1024 | activation factor at 5 µM | recombinant CYP2C9, luciferin-H conversion, luminescence; hits give high values; factor 1 = untreated enzyme, 0 = blocked;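 active = activation factor of 2 or more for CYP2C9 at a 5 µM dose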
CYP2C9 inhib: inhibitors of human CYP2C9; P11712; CYP2C9 Supersomes, luciferin-H conversion, luminescence; inhibition, % at 5 µM; actives 20% (n = 96,000); AID 777;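 active = blocking of liver enzyme CYP2C9 beyond about 50% at 5 µM, limit read from the data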
Hits are given with their value; - = inactive; . = not tested or not shown. This is a sample that favours compounds with a hit; in the whole collection about 31% have one here.

SMILES	PLAP activator	CYP2C19 activ	CYP2C19 inh	CYP2C9 act	CYP2C9 inhib
O=C(C1CCCCN1S(=O)(=O)c1ccc(F)cc1)N1CCN(c2ccccc2F)CC1 (configuration not stated)	-	-	-	-	-
O=C(O)Cn1c(P(=O)(O)c2ccccc2)nc2ccccc21	-	-	-	-	-
COc1ccc(-c2nn(-c3ccccc3)cc2/C=N/NC(=O)c2ccc3c(c2)OCO3)cc1	-	-	-	-	69.7
COC(=O)c1[nH]c2ccccc2c1NC(=O)C(C)N1CCN(C(=O)c2ccco2)CC1 (configuration not stated)	-	-	-	-	-
Cc1ccc(-c2nn3c(C)nnc3s2)cc1NCc1c(F)cccc1Cl	-	-	67.5	-	74.3
COc1ccc(Cl)cc1NS(=O)(=O)c1cc(Cl)ccc1OC	-	-	-	-	-
CCc1ccc(NC(=O)CN(c2cccc(C)c2)S(C)(=O)=O)cc1	-	-	-	-	-
CCOc1ccc(C2NC(=O)c3ccccc3O2)cc1 (configuration not stated)	-	-	-	-	-
CCOC(=O)c1cc(CNC(=O)c2c(C)oc3c2CCCC3)c(C)o1	-	-	-	-	-
Cc1ccc(S(=O)(=O)c2nc(NCc3ccc4c(c3)OCO4)sc2Cl)cc1	-	-	-	-	-
CN(C)/C=N/c1c(C#N)nnn1Cc1ccccc1	-	-	67	-	-
O=S(=O)(Nc1ccc(S(=O)(=O)Nc2cccc3ccccc23)cc1)c1ccccc1	-	-	83	-	90
CCCCn1c(SCC(=O)OCC)nnc1-c1ccoc1C	-	-	-	-	55.2
COc1cc(C(=O)NCCOc2cccc(C)c2)c(Br)c(OC)c1OC	-	-	52	-	-
c1ccc2c(c1)c1ccccc1n1c(-c3ccc4c(c3)OCO4)nnc21	-	-	-	-	-
CCCOC(=O)c1ccc(OCC(O)CN2C(=O)NC(C)(C)C2=O)cc1 (configuration not stated)	-	-	-	-	-
C=CCOC(=O)C1=C(C)NC(SCC(=O)Nc2ccccc2)=C(C#N)C1c1ccco1 (configuration not stated)	-	-	59.9	-	72.3
CC1=C(C#N)C(c2cccnc2)C2=C(CC(C)(C)CC2=O)N1 (configuration not stated)	-	-	-	-	-
CCCC(=O)N1CC(=O)Nc2ccc(F)cc2C1c1ccccc1 (configuration not stated)	-	-	-	-	-
Cc1c(C#N)sc2nc(-c3ccccc3)nc(N3CCCC3)c12	-	-	-	-	-
COCCSc1nnc(NC(=O)C(C)(C)C)s1	-	-	-	-	-
O=C(c1cc(-c2ccccn2)nc2ccc(Br)cc12)N1CCc2ccccc2C1	-	-	87.1	-	88.7
Cc1cc(-c2[nH]nc3c2C(c2ccsc2)C(C#N)=C(N)O3)c(C)s1 (configuration not stated)	-	-	84	-	93
CCOC(=O)C1CCN(C(c2cc3ccc(C)c(C)c3[nH]c2=O)c2nnnn2C2CCCCC2)CC1 (configuration not stated)	-	-	80	-	90
CCNC(=O)CC1C(=O)N(c2ccc(F)cc2)C(=O)N1Cc1ccccn1 (configuration not stated)	-	-	-	-	-
SMILES	PLAP activator	CYP2C19 activ	CYP2C19 inh	CYP2C9 act	CYP2C9 inhib
Cc1cc(C)n(-c2ccc(C(=O)OCC(=O)Nc3ccc(S(=O)(=O)N4CCCCC4)cc3)cc2)n1	-	-	68	-	82
CC(C)(C)c1ccc(-c2noc(CCC(=O)NCC3CCCO3)n2)cc1 (configuration not stated)	-	-	65	-	-
O=C1N(CC(=O)N2CCc3ccccc32)CCN1Cc1ccc(Cl)cc1	-	-	-	2.3	-
Cc1ccc(S(=O)(=O)N2CCCC(c3nc(-c4ccc(C)o4)no3)C2)cc1 (configuration not stated)	-	-	90.5	-	82.6
COc1ccccc1NC(=O)C1CCCN(S(=O)(=O)c2cnc[nH]2)C1 (configuration not stated)	-	-	61.9	-	61.4
Cc1cc2occ(CC(=O)Nc3nccs3)c2cc1C(C)C	-	-	-	-	-
Cc1ccc(C(=O)O/N=C(\N)c2cccc([N+](=O)[O-])c2)cc1	-	-	-	-	-
Cn1nc(-c2ccccc2)c(CSc2ccccc2)c1Cl	-	-	-	-	-
CCCc1cc2c(cc1NC(=O)c1ccc(Br)cc1)OCO2	-	-	87	-	-
Cc1ccccc1NC(=O)NCCc1nc2ccccc2[nH]1	-	-	60	-	-
COc1ccc(-c2nc(Cn3c(SCc4cccc(F)c4)nc4ccncc43)c(C)o2)cc1OC	-	-	73	-	89

Screens deposited in PubChem BioAssay by Sanford-Burnham Center for Chemical Genomics.
